What all share (assay): NCI-60 one-dose screen, 48 h (100 = growth as untreated, 0 = no growth, -100 = all killed)
Common to all, as to settings: 10 µM unless noted

Experiment [1] concerns NCI-H226 lung.
The test system of experiment [2] is NCI-H322M lung.
The subject of experiment [3] is HOP-62 NSCLC.
For experiment [4], the system named is NCI-H460 lung.
Experiment [5] concerns HOP-92 NSCLC.
In experiment [6] the test system is NCI-H522 lung.
Experiment [7] has as its system A549/ATCC NSCLC.
Experiment [8] has as its system 786-0 renal.
Experiment [9] relates to COLO 205 colon.
Experiment [10] deals with DU-145 prostate.
Experiment [11] relates to K-562 leukemia.
The subject of experiment [12] is MALME-3M melanoma.
The subject of experiment [13] is MDA-MB-231 breast.
For experiment [14], the system named is RXF 393 renal.
The subject of experiment [15] is SF-268 CNS.
Experiment [16] deals with SF-295 CNS.
Experiment [17] has as its system SF-539 CNS.
Experiment [18] concerns UACC-257 melanoma.
Experiment [19] has as its system M14 melanoma.
Experiment [20] deals with NCI-H23 lung.

Structures are written as SMILES. “And” between values parts separate entries of the source, which are not always exact repeats. Equal values may be shown once. About 83,000 compounds went through this panel and 20% of them were active in at least one assay; those are over-represented in the sample as a whole.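 Single-concentration screen, 48 h exposure, 96-well plates. Endpoint: percent growth. Below 10 = active.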 The source made the active and inactive calls.

`Cc1cc(=O)[nH]c(O)c1C#N`: the growth in [1] is 103% (inactive) and 101% (inactive); in [2], 95.5% (inactive) and 99% (inactive); in [3], 96.6% (inactive) and 101% (inactive); in [4], 105% (inactive) and 104% (inactive); in experiment [5], 106% (inactive) and 52% (inactive); in experiment [6] it was 101% (inactive) and 96.9% (inactive). The growth was 102% (inactive) and 95.3% (inactive) in experiment [7]; 97.7% (inactive) and 98.5% (inactive) in experiment [8]; 111% (inactive) and 104% (inactive) in experiment [9]; 112% (inactive) and 106% (inactive) in experiment [10]; 106% (inactive) and 112% (inactive) in experiment [11]; 98% (inactive) and 103% (inactive) in experiment [12]. Also, the growth in [13] was 107% (inactive) and 109% (inactive); in [14] it was 106% (inactive); in [15], 109% (inactive) and 101% (inactive); in experiment [16], 99.6% (inactive) and 98.5% (inactive); in experiment [17], 97.8% (inactive) and 105% (inactive); in experiment [18], 99.4% (inactive) and 103% (inactive). The growth in experiment [19] was 99.4% (inactive) and 101% (inactive).
For `Cc1ccc(S(=O)(=O)Nc2ccc3cc([N+](=O)[O-])ccc3c2[N+](=O)[O-])cc1`, the growth in experiment [1] was 67.6% (inactive) and 95.5% (inactive); in [2], 93% (inactive) and 93.1% (inactive); in [3], 92.7% (inactive) and 95% (inactive); in experiment [4] it was 76.4% (inactive) and 91.3% (inactive); in experiment [5], 27.9% (inactive) and -8.68% (active); in [6] it was 54.6% (inactive) and 85.3% (inactive). The growth in experiment [7] is 77.7% (inactive) and 91.2% (inactive); in experiment [8], 72.2% (inactive) and 85.9% (inactive); in [9], 106% (inactive) and 96.6% (inactive); in experiment [10], 90.9% (inactive) and 106% (inactive); in experiment [11], 81.8% (inactive) and 29% (inactive); in experiment [12], 62.6% (inactive) and 90.9% (inactive). Moreover, the growth in experiment [13] was 98.8% (inactive) and 95.1% (inactive); in [14], 93.2% (inactive) and 102% (inactive); in experiment [15] it was 81.8% (inactive) and 94.8% (inactive); in experiment [16], 38.9% (inactive) and 53.1% (inactive); in experiment [17], 89.8% (inactive) and 111% (inactive); in experiment [18], 82.3% (inactive) and 97% (inactive). The growth in [19] is 95.5% (inactive) and 95% (inactive).
For the molecule `O=C(O)CCCCc1ccc([N+](=O)[O-])cc1`, the growth in [20] was 99.6% (inactive) and 101% (inactive); in experiment [2] it was 112% (inactive) and 96.7% (inactive); in experiment [3] it was 103% (inactive); in experiment [4], 96.1% (inactive) and 120% (inactive); in experiment [6] it was 91.7% (inactive) and 103% (inactive); in [8], 102% (inactive) and 96.1% (inactive). For the same molecule, the growth was 115% (inactive) and 113% (inactive) in experiment [9]; 106% (inactive) and 114% (inactive) in experiment [10]; 83.7% (inactive) and 103% (inactive) in [11]; 102% (inactive) and 106% (inactive) in experiment [12]; 112% (inactive) and 95% (inactive) in experiment [13]; 116% (inactive) and 148% (inactive) in experiment [14]. Also, the growth is 98.9% (inactive) and 115% (inactive) in [15]; 113% (inactive) in experiment [16]; 94.3% (inactive) and 102% (inactive) in [17]; 125% (inactive) and 97.8% (inactive) in experiment [18]; 102% (inactive) and 104% (inactive) in [19].
Consider `CCNC(=O)Nc1ccc(-c2nc3c(c(N4CCOC[C@@H]4C)n2)CCN(C2COC2)C3)cc1`, for which the growth is 19.7% (inactive) and -3.42% (active) in experiment [1]; 39.3% (inactive) and 12.1% (inactive) in experiment [2]; 43.3% (inactive) and 0.37% (active) in [3]; 25.7% (inactive) and 14.3% (inactive) in experiment [4]; -6.36% (active) and -16.3% (active) in experiment [5]; 24.1% (inactive) and 6.99% (active) in [6]. For the same molecule, the growth is 44.3% (inactive) and 2.19% (active) in experiment [7]; 36.6% (inactive) and 5.36% (active) in experiment [8]; 28.4% (inactive) and 3.31% (active) in experiment [9]; 49.7% (inactive) and 19.4% (inactive) in experiment [10]; 61.6% (inactive) and 17.2% (inactive) in experiment [11]; -9.78% (active) and -10.6% (active) in experiment [12]. Further, the growth in [13] was 44.5% (inactive) and 23.2% (inactive); in [14], 3.76% (active) and -28.4% (active); in [15], 54.3% (inactive) and 17.6% (inactive); in [16] it was 18.4% (inactive) and -25.6% (active); in experiment [17] it was 33.2% (inactive) and -21.9% (active); in experiment [18], 36.7% (inactive) and -27% (active). Besides, the growth in experiment [19] is 37.3% (inactive) and 8.1% (active).
With `O=C(CCc1ccc(O)cc1)N/N=C/c1cc(Br)ccc1O`, the growth is 38.9% (inactive) in experiment [2]; 62.7% (inactive) in experiment [3]; 29.7% (inactive) in [4]; 80.7% (inactive) in [5]; 77.5% (inactive) in experiment [6]; 42% (inactive) in experiment [8]. Also, the growth in experiment [9] is 92% (inactive); in [10], 63.2% (inactive); in [11] it was 15.4% (inactive); in experiment [12] it was 87.1% (inactive); in experiment [13], 59.7% (inactive); in experiment [14], 76.6% (inactive). For the same molecule, the growth in experiment [15] was 48.3% (inactive); in experiment [17], 39.9% (inactive); in [18] it was 55.5% (inactive); in [19] it was 39.9% (inactive).

The values above are taken from PubChem BioAssay (NCI).
